In PubChem BioAssay one finds inhibition data, which are given here for 38 compounds.

Values without a mark were called inactive. The source made the active and inactive calls. Cut-off read from the data, not from the text of the source, unless noted: active = inhibition above about 42%; inactive = the rest.

As a reminder, the inhibition is the change of the read-out against control, counted positive when it falls.

Tested on in one assay: not listed separately
Kind of assay: StAR promoter reporter inhibitors, counter-screen for LRH-1 inverse agonist project, cell-based, luminescence, high throughput (AID 651611; in the data active = inhibition above about 28%). Conditions: StAR promoter luciferase reporter counterscreen, at 3.6 µM, active compounds read high. A general note: The purpose of a counterscreen is to sort out artefacts and off-target activity.
In the case of `O=C1Nc2ccccc2/C1=C/c1cnc[nH]1`, the inhibition is 14.6%.
Still for that read-out and setting: for `CCOC(=O)[C@]12Cc3cc(OC)ccc3[C@H]1N(C1CCCCC1)C(=O)c1ccccc12` the value was 49.6% (active); for `CCCCn1c(NC(=O)c2ccc(Br)o2)c(C(=O)OCC)c2nc3ccccc3nc21`, 27.1%.
`N#Cc1ccc(NC(=S)N2Cc3ccccc3-n3nncc3C2)cc1`: the inhibition is -5.3%.
The same measure, in the same setting: in the case of `Cc1nn(Cc2ccccc2)c(C)c1C(=O)OCC(=O)Nc1ccccc1SCC#N` it was -1.13%; in that of `N#CCCn1cc(C(=O)Nc2ccc([N+](=O)[O-])cc2)c(-c2ccccc2)n1`, 7.58%.
The same measure, in the same setting: in the case of `CCC(C)N1C(=O)/C(=C\c2ccc(N3CCCCCC3)cc2)C(=O)NC1=S` (stereo unspecified) it was 1.31%; in that of `CCOC(=O)[C@]12Cc3cc(C)ccc3[C@H]1N(C1CCCCC1)C(=O)c1ccccc12`, 71.1% (active); in that of `CC1OC(OC2C=C3CCC4C(CCC5(C)C(c6ccc(=O)oc6)CCC45O)C3(C)CC2)C(O)C(OC2OC(CO)C(O)C(O)C2O)C1O` (stereo unspecified), 95.6% (active).
The same measure, in the same setting: for `CC[n+]1c(/C=C/C=C/c2ccc(N(C)C)cc2)sc2ccccc21` the value was 54% (active); for `N#CCCn1cc(C(=O)Nc2ccccc2Br)c(-c2ccc([N+](=O)[O-])cc2)n1`, 18.4%; for `c1ccc2c(c1)[IH]c1ccccc1-2`, 42.4% (active).
On to `CC1=CC(O)C(O)C2(C)C1CC1OC(=O)CC3C(C)C(O)C(=O)C2C13CO` (stereo unspecified), for which the inhibition is 18.7%.
Same read-out and setting: in the case of `Cc1cc(OC(=O)c2ccco2)c2c3c(c(=O)oc2c1)CCCC3` it was 7.67%.
On the same count and under the same terms, for `CCOc1cc(C=O)ccc1O` the value was -4.06%; for `CCOC(=O)[C@]12Cc3cc(Cl)ccc3[C@H]1N(C1CCCCC1)C(=O)c1ccccc12`, 80.2% (active).
Same read-out and setting: for `C=C1C(=O)O[C@@H]2C[C@@H](C)[C@@H]3C4OC4C(=O)[C@@]3(C)[C@@H](O)[C@H]12` (stereo partly specified) the value was -30%; for `O=c1[nH]c2ccccc2n1C1CCN(Cc2ccc(-c3[nH]c4cc5ncnc5cc4nc3-c3ccccc3)cc2)CC1`, 42.3% (active).
As to `C[C@@H]1O[C@@H](O[C@H]2C[C@@H](O)[C@]3(CO)[C@H]4[C@H](O)C[C@]5(C)[C@@H](C6COC(=O)C6)CC[C@]5(O)[C@@H]4CC[C@]3(O)C2)[C@H](O)[C@H](O)[C@H]1O` (stereo partly specified), the inhibition is 92.4% (active).
On the same count and under the same terms, in the case of `Cc1ccccc1-n1c(/C=C/c2ccccn2)nc2ccccc2c1=O` it was 35.8% (active); in that of `CC(=O)OC(C)(C)/C=C/C(=O)C(C)(O)C1C(O)CC2(C)C3CC=C4C(CC(O)C(=O)C4(C)C)C3(C)C(=O)CC12C` (stereo unspecified), 66% (active); in that of `COC(=O)C(C)Oc1cc(C)cc2oc(=O)c3c(c12)CCC3` (stereo unspecified), 47.8% (active).
As for `OC1(c2ccc(F)cc2)CC2CCC(C1)N2Cc1nnnn1C1CCCC1` (stereo unspecified), the inhibition was -7.67%.
In the case of `CC(=O)c1cn(Cc2ccccc2C#N)c2ccccc12`, the inhibition was 28.8% (active).
Still for that read-out and setting: in the case of `CCN(CC)C(=O)COc1cc(C)cc2oc(=O)c3c(c12)CCCC3` it was 7.68%; in that of `CC(=O)OC1C(O)C(C)OC(OC2C(OC(=O)C3CCC4C(C3)OC3(CC(OC(=O)/C=C/c5ccccc5)C(C)CO3)C43CO3)OC(C)C(O)C2OC(C)=O)C1O` (stereo unspecified), 96.1% (active); in that of `COc1ccc(NS(=O)(=O)c2ccc(OCC(=O)N3CCN(C)CC3)cc2)cc1Cl`, 2.1%.
As to `CCOC(=O)c1c(C)n(CC(O)CN2CCOCC2)c2cc(Br)c(OC)cc12` (stereo unspecified), the inhibition was 22%.
On the same count and under the same terms, for `COC(=O)C(C)Oc1cc(C)cc2oc(=O)c3c(c12)CCCC3` (stereo unspecified) the value was 14.4%; for `CC(C)N(C(=O)CCl)c1ccccc1`, 19.8%.
Regarding `CCOC(=O)[C@]12Cc3cc(Cl)ccc3[C@H]1N(CC(=O)OC)C(=O)c1ccccc12`, the inhibition is 72.7% (active).
With `CCOC(=O)[C@]12Cc3ccc(C)cc3[C@H]1N(C1CCCCC1)C(=O)c1ccccc12`, the inhibition is 39.6% (active).
Same read-out and setting: for `N#CCCn1cc(C(=O)Nc2ccccc2Cl)c(-c2ccc([N+](=O)[O-])cc2)n1` the value was 16.9%; for `CN1C(=O)C(=Cc2ccc(N3CCCCCC3)cc2)C(=O)N(C)C1=O`, 9.79%.
As to `NC(Cc1ccc(F)cc1)c1csc(Nc2ncccn2)n1` (stereo unspecified), the inhibition is 40.1% (active).
Same read-out and setting: in the case of `COC(=O)COc1cc(C)cc2oc(=O)c3c(c12)CCCC3` it was 3.14%; in that of `N#Cc1ccc2nc(-c3ccc(CN4CCC(n5c(=O)[nH]c6ccccc65)CC4)cc3)c(-c3ccccc3)nc2c1`, 43.8% (active); in that of `CC(=O)O[C@H]1C(=O)[C@@]2(C)C([C@H](OC(=O)c3ccccc3)[C@]3(O)C[C@H](OC(=O)[C@H](O)[C@@H](NC(=O)Cc4ccccc4)c4ccccc4)C(C)=C1C3(C)C)[C@]1(OC(C)=O)CO[C@@H]1C[C@@H]2O` (stereo partly specified), 50.1% (active).

For a further assay, the target named is Nuclear receptor subfamily 5 group A member 2 (Homo sapiens) (UniProt O00482). Kind of assay: NR5A2 activity suppression in reporter cells – cell-based, luminescence, confirmation (AID 651613).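 Note: HEK293T cells co-transfected with LRH-1 and StAR promoter luciferase reporter; 0% = vehicle wells and 100% = parental cells lacking receptor.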 Conditions: cell-based LRH-1 luciferase reporter, inverse agonism; at 3.6 µM; active compounds read high. In general terms: In a reporter assay the amount or activity of a reporter protein is the signal.
Sequence of Nuclear receptor subfamily 5 group A member 2 (Homo sapiens) (O00482 whole entry, looked up): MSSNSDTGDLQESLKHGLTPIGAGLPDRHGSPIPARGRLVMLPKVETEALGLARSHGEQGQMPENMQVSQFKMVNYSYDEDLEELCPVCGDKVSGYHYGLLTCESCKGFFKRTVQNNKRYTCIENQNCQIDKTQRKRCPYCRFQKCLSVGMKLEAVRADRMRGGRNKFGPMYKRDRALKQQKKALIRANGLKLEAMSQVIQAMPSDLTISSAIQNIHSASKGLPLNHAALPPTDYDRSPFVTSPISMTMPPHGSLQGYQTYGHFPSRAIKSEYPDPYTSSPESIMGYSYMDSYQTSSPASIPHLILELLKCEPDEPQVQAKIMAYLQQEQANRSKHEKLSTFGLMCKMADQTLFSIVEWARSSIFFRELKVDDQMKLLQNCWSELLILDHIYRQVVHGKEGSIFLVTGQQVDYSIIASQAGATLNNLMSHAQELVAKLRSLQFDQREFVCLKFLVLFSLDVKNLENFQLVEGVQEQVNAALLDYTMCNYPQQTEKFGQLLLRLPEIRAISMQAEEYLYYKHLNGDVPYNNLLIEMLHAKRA
Turning to `O=C1Nc2ccccc2/C1=C/c1cnc[nH]1`, the inhibition is 14.2%.
Same read-out and setting: for `CCOC(=O)[C@]12Cc3cc(OC)ccc3[C@H]1N(C1CCCCC1)C(=O)c1ccccc12` the value was 93.3% (active); for `CCCCn1c(NC(=O)c2ccc(Br)o2)c(C(=O)OCC)c2nc3ccccc3nc21`, 27.8%; for `N#Cc1ccc(NC(=S)N2Cc3ccccc3-n3nncc3C2)cc1`, 56.4% (active).
Still for that read-out and setting: in the case of `Cc1nn(Cc2ccccc2)c(C)c1C(=O)OCC(=O)Nc1ccccc1SCC#N` it was 58.8% (active); in that of `N#CCCn1cc(C(=O)Nc2ccc([N+](=O)[O-])cc2)c(-c2ccccc2)n1`, 35.3%.
`CCC(C)N1C(=O)/C(=C\c2ccc(N3CCCCCC3)cc2)C(=O)NC1=S` (stereo unspecified): the inhibition was 58.9% (active).
The same measure, in the same setting: for `CCOC(=O)[C@]12Cc3cc(C)ccc3[C@H]1N(C1CCCCC1)C(=O)c1ccccc12` the value was 102% (active); for `CC1OC(OC2C=C3CCC4C(CCC5(C)C(c6ccc(=O)oc6)CCC45O)C3(C)CC2)C(O)C(OC2OC(CO)C(O)C(O)C2O)C1O` (stereo unspecified), 110% (active); for `CC[n+]1c(/C=C/C=C/c2ccc(N(C)C)cc2)sc2ccccc21`, 104% (active).
As for `N#CCCn1cc(C(=O)Nc2ccccc2Br)c(-c2ccc([N+](=O)[O-])cc2)n1`, the inhibition is 61.5% (active).
With `c1ccc2c(c1)[IH]c1ccccc1-2`, the inhibition was 78.5% (active).
For the compound `CC1=CC(O)C(O)C2(C)C1CC1OC(=O)CC3C(C)C(O)C(=O)C2C13CO` (stereo unspecified), the inhibition is 43% (active).
Same read-out and setting: for `Cc1cc(OC(=O)c2ccco2)c2c3c(c(=O)oc2c1)CCCC3` the value was 56% (active); for `CCOc1cc(C=O)ccc1O`, 41.4% (active).
The same measure, in the same setting: for `CCOC(=O)[C@]12Cc3cc(Cl)ccc3[C@H]1N(C1CCCCC1)C(=O)c1ccccc12` the value was 107% (active).
Regarding `C=C1C(=O)O[C@@H]2C[C@@H](C)[C@@H]3C4OC4C(=O)[C@@]3(C)[C@@H](O)[C@H]12` (stereo partly specified), the inhibition is 60.7% (active).
Still for that read-out and setting: in the case of `O=c1[nH]c2ccccc2n1C1CCN(Cc2ccc(-c3[nH]c4cc5ncnc5cc4nc3-c3ccccc3)cc2)CC1` it was 64.2% (active); in that of `C[C@@H]1O[C@@H](O[C@H]2C[C@@H](O)[C@]3(CO)[C@H]4[C@H](O)C[C@]5(C)[C@@H](C6COC(=O)C6)CC[C@]5(O)[C@@H]4CC[C@]3(O)C2)[C@H](O)[C@H](O)[C@H]1O` (stereo partly specified), 103% (active).
Still for that read-out and setting: for `Cc1ccccc1-n1c(/C=C/c2ccccn2)nc2ccccc2c1=O` the value was 49.5% (active); for `CC(=O)OC(C)(C)/C=C/C(=O)C(C)(O)C1C(O)CC2(C)C3CC=C4C(CC(O)C(=O)C4(C)C)C3(C)C(=O)CC12C` (stereo unspecified), 56.8% (active); for `COC(=O)C(C)Oc1cc(C)cc2oc(=O)c3c(c12)CCC3` (stereo unspecified), 76.3% (active).
For the compound `OC1(c2ccc(F)cc2)CC2CCC(C1)N2Cc1nnnn1C1CCCC1` (stereo unspecified), the inhibition was 46.8% (active).
Still for that read-out and setting: for `CC(=O)c1cn(Cc2ccccc2C#N)c2ccccc12` the value was 57.2% (active).
Same read-out and setting: for `CCN(CC)C(=O)COc1cc(C)cc2oc(=O)c3c(c12)CCCC3` the value was 63.6% (active); for `CC(=O)OC1C(O)C(C)OC(OC2C(OC(=O)C3CCC4C(C3)OC3(CC(OC(=O)/C=C/c5ccccc5)C(C)CO3)C43CO3)OC(C)C(O)C2OC(C)=O)C1O` (stereo unspecified), 109% (active); for `COc1ccc(NS(=O)(=O)c2ccc(OCC(=O)N3CCN(C)CC3)cc2)cc1Cl`, 48.2% (active).
Still for that read-out and setting: for `CCOC(=O)c1c(C)n(CC(O)CN2CCOCC2)c2cc(Br)c(OC)cc12` (stereo unspecified) the value was 57.1% (active).
For the compound `COC(=O)C(C)Oc1cc(C)cc2oc(=O)c3c(c12)CCCC3` (stereo unspecified), the inhibition was 63.3% (active).
The same measure, in the same setting: in the case of `CC(C)N(C(=O)CCl)c1ccccc1` it was 54.8% (active); in that of `CCOC(=O)[C@]12Cc3cc(Cl)ccc3[C@H]1N(CC(=O)OC)C(=O)c1ccccc12`, 94.3% (active); in that of `CCOC(=O)[C@]12Cc3ccc(C)cc3[C@H]1N(C1CCCCC1)C(=O)c1ccccc12`, 98% (active).
The same measure, in the same setting: for `N#CCCn1cc(C(=O)Nc2ccccc2Cl)c(-c2ccc([N+](=O)[O-])cc2)n1` the value was 57.2% (active); for `CN1C(=O)C(=Cc2ccc(N3CCCCCC3)cc2)C(=O)N(C)C1=O`, 57% (active); for `NC(Cc1ccc(F)cc1)c1csc(Nc2ncccn2)n1` (stereo unspecified), 43.3% (active).
Same read-out and setting: for `COC(=O)COc1cc(C)cc2oc(=O)c3c(c12)CCCC3` the value was 46.5% (active); for `N#Cc1ccc2nc(-c3ccc(CN4CCC(n5c(=O)[nH]c6ccccc65)CC4)cc3)c(-c3ccccc3)nc2c1`, 44% (active); for `CC(=O)O[C@H]1C(=O)[C@@]2(C)C([C@H](OC(=O)c3ccccc3)[C@]3(O)C[C@H](OC(=O)[C@H](O)[C@@H](NC(=O)Cc4ccccc4)c4ccccc4)C(C)=C1C3(C)C)[C@]1(OC(C)=O)CO[C@@H]1C[C@@H]2O` (stereo partly specified), 45.2% (active).
